Each structure is given as a SMILES string. Structures can show the parent of a compound that is named as a salt. Unmarked numbers belong to inactive results.

This experiment deals with Vero E6 infected with SARS-CoV-2. Briefly: inhibition of SARS-CoV-2 cytopathic effect; higher = more antiviral protection, active = above 15. To be noted: 833.33 nM; 48 h. For orientation: Protection from cytopathic effect is a common read-out in antiviral testing.
Regarding `O=C(NO)c1ccc(O)c(O)c1` [didox], the “inhibition of SARS-CoV-2 cytopathic effect” value (“inhibition” below) was -2.16%. On to `Cc1ccc2c(c1)=C(c1ccccc1)C(C1=NN(C(=O)CCC(=O)O)C(c3ccc(Br)cc3)C1)C(=O)N=2` (centres undefined), for which the “inhibition” value was 3.61%. In the case of `CC(C)[C@@H]1CC[C@@H](C)C[C@H]1O` [levomenthol] it was 0.09%; in that of `COc1ccc(C(=O)c2ccccc2O)c(O)c1` [dioxybenzone], -0.76%; in that of `c1ccc2c(c1)OC[C@H](CNCCCOc1ccc3c(c1)OCO3)O2` [osemozotan], 1.42%.

Take `CC(C)C[C@H](NC(=O)[C@@H](Cc1c[nH]c2ccccc12)NC(=O)[C@H](Cc1ccc(O)cc1)NC(=O)[C@H](CO)NC(=O)[C@H](Cc1c[nH]c2ccccc12)NC(=O)[C@H](Cc1c[nH]cn1)NC(=O)[C@@H]1CCC(=O)N1)C(=O)N[C@@H](CCCNC(=N)N)C(=O)N1CCC[C@H]1C(=O)NCC(N)=O` [triptorelin]: the “inhibition” value was 2.17%. Then `Cc1cc(N2CCCCC2)nc2ccccc12`, with 0.63%. In the case of `Oc1cc(O)cc(O)c1` [phloroglucin] it was 2.17%; in that of `CC(=O)NS(=O)(=O)c1ccc(NC(=O)c2ccccc2C(=O)O)cc1` [phthalylsulfacetamide], 0.53%; in that of `C[C@]1(COc2ccc(N3CCC(Oc4ccc(OC(F)(F)F)cc4)CC3)cc2)Cn2cc([N+](=O)[O-])nc2O1` [delamanid], 2.83%. For the molecule `Cc1ccc(/C=N/NC(=O)c2ccccc2Oc2ccccc2)o1`, the “inhibition” value was 0.13%. In the case of `C=CC(=O)Nc1cccc(Nc2nc(Nc3ccc(N4CCN(C(C)=O)CC4)cc3OC)ncc2C(F)(F)F)c1` [rociletinib] it was -2.42%; in that of `COc1ccc(CCN(C)CCc2ccc(OC)c(OC)c2)cc1OC`, 4.35%; in that of `Nc1ncnc2c1ncn2[C@H]1CC[C@@H](CO)O1` [dideoxyadenosine], 1.23%. In the case of `C[C@H](Oc1cc(-c2cnn(C3CCNCC3)c2)cnc1N)c1c(Cl)ccc(F)c1Cl` [crizotinib-(S)] it was -0.47%.

As to `C[C@]12CCC(=O)C=C1CC[C@@H]1[C@@H]2C(=O)C[C@]2(C)C(=O)CC[C@@H]12` [adrenosterone], the “inhibition” value was 1.4%.

As to `CC(=O)OCC(=O)[C@@]1(O)[C@@H](C)C[C@H]2[C@@H]3CCC4=CC(=O)C=C[C@]4(C)[C@@]3(F)[C@@H](O)C[C@@]21C` [betamethasone-acetate], the “inhibition” value was 0.57%. Turning to `C/C=C/C[C@@H](C)C(=O)[C@H]1C(=O)N[C@@H](C(C)C)C(=O)N(C)CC(=O)N(C)[C@@H](CC(C)C)C(=O)N[C@@H](C(C)C)C(=O)N(C)[C@@H](CC(C)C)C(=O)N[C@@H](C)C(=O)N[C@H](C)C(=O)N(C)[C@@H](CC(C)C)C(=O)N(C)[C@@H](CC(C)C)C(=O)N(C)[C@@H](C(C)C)C(=O)N1C` [valspodar], the “inhibition” value is 0.22%. Then `Nc1ncnc2c1c(COc1cccc(Cl)c1)nn2C1CCOCC1`, with -1.57%; and `N#Cc1ccc(-c2ccc(S(=O)(=O)Nc3cccc(N)n3)cc2)cc1`, with 0.76%. In the case of `CN(C)c1cc(CNCC(C)(C)C)c(O)c2c1C[C@H]1C[C@H]3[C@H](N(C)C)C(O)=C(C(N)=O)C(=O)[C@@]3(O)C(O)=C1C2=O` [omadacycline], the “inhibition” value is -0.64%. As for `O=C(O)c1ccccc1O` [salicylic-acid], the “inhibition” value is 0.26%.

Turning to `O=C(Oc1cc(S(=O)(=O)c2ccccc2)ccc1[N+](=O)[O-])c1ccc(Cl)cc1`, the “inhibition” value is -0.23%. In the case of `NCCc1c[nH]c2ccc(C(N)=O)cc12` [5-carboxamidotryptamine], the “inhibition” value is 15.1% (active). Then `CC1CCC(NC(=O)N(CCCl)N=O)CC1` (centres undefined) [semustine], with -1.54%. In the case of `CN(C)C(=O)COC(=O)Cc1ccc(OC(=O)c2ccc(NC(=N)N)cc2)cc1` [Camostat mesylate] it was 1.08%; in that of `CCCCCCCCCCC(O)C1C=CC2C(=O)N(c3ccccc3)C(=O)C2N1Nc1ccc([N+](=O)[O-])cc1` (centres undefined), 4.49%; in that of `COc1ccc(N(C)c2nc(C)nc3ccccc23)cc1` [verubulin], 2.89%. In the case of `CC=CC1=C(C(=O)O)N2C(=O)[C@@H](NC(=O)[C@H](N)c3ccc(O)cc3)[C@H]2SC1` (mixture of isomers) [cefprozil] it was -0.77%.

Source of the values: the supplement of paper PMC13380429.
